# hDAT+cocaine: changed hDAT dopamine uptake under cocaine IC80, either direction, primary screen, cocaine antagonist project, cell-based, LLC-PK1 hDAT, [14C]-dopamine uptake, MLSMR | LLC-PK1 hDAT cells, [14C]-dopamine uptake with cocaine IC80; actives deviate in either direction | 110,000 compounds, 1.3% hits | Sodium-dependent dopamine transporter (Homo sapiens), Q01959 | B-score at 10 µM | AID 449768, 2010;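 active means Z score or B-score, a plate-position-corrected score, falls beyond the plate's 99.7% confidence bounds, in either direction; inactive means both scores lie inside the 99.7% bounds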;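 further: scored against the spread of the other compound wells on the same plate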
# D1 mod: D1 CRE-luciferase signal change, two-sided – cell-based, HEK293 D1, dopamine EC30, D1 allosteric modulator project, primary screen | dopamine EC30 potentiation; actives deviate in either direction | B-score at 10 µM | 58,000 compounds, 5.9% hits | AID 641, 2007;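 active means luminescence count or its row- and column-corrected plate score outside the 99.7% band of the plate's sample wells, on either side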
# Target sequence (P21728 whole entry, looked up): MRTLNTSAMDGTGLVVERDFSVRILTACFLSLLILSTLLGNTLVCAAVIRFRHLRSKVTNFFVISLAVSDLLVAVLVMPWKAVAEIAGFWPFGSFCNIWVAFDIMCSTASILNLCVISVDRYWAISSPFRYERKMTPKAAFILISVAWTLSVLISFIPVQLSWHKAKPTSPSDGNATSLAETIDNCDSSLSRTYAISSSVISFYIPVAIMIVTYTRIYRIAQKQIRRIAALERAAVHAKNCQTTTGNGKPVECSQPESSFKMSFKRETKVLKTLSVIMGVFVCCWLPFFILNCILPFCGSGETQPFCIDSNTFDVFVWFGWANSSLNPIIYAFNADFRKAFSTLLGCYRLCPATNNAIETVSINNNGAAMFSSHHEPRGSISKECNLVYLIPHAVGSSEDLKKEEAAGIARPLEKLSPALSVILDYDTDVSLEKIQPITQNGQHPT
# ROCK2 blocker: inhibitors of human ROCK2 kinase, primary screen, biochemical, high-throughput, luminescence; AID 604, 2007; 60,000 compounds, 0.35% hits; Rho-associated protein kinase 2 (Homo sapiens), O75116; inhibition, % at 6 µM; purified ROCK2, Kinase-Glo ATP depletion luminescence;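 active means inhibition above the screen-wide mean inhibition plus 3 SD, cut at about 18% in these data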;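 further: plate controls were DMSO wells for no effect and Y-27632 control wells after no-enzyme background subtraction for full effect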
# PKA kinase inh: inhibitors of human PKA kinase activity, primary screen, biochemical, ATP-depletion luminescence, Kemptide substrate. cAMP-dependent protein kinase catalytic subunit alpha (Homo sapiens), P17612. inhibition, % at 6 µM. PKA Kemptide phosphorylation, Kinase-Glo ATP luminescence. AID 524, 2006. 65,000 compounds, 0.1% hits;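 active means inhibition above the screen-wide mean inhibition plus 3 SD, cut at about 21% in these data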
# JNK3 inh: JNK3 kinase activity inhibitors, primary screen, biochemical, human, purified enzyme; inhibition, % at 8 µM; Mitogen-activated protein kinase 10 (Homo sapiens), P53779; HTS; 60,000 compounds, 0.61% hits; AID 746, 2007; in the data active means inhibition above about 17%;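 further: 0% = DMSO and 100% = reference inhibitor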
# D1 PAM confirm: D1 receptor positive allosteric modulators, retest, confirmation, cell-based, HEK293 D1, CRE-luciferase, duplicate; shares compounds with D1 mod; dopamine EC30 potentiation; stronger effect = higher value; luminescence at 10 µM; 2,200 compounds, 88% hits;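 active means luminescence in either of two replicates above the same-plate mean plus 3 SD of the low-dose dopamine control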
# D1 no dopamine: D1 receptor agonism without dopamine, confirmation, mechanism study for D1 allosteric modulator project, cell-based, HEK293 D1, CRE-luciferase, secondary assay 1; shares compounds with D1 mod; luminescence, no dopamine; stronger effect = higher value; luminescence at 10 µM; 1,900 compounds, 0.8% hits; AID 646, 2007; in the data active means luminescence above about 3900
# Isoprot counter: isoproterenol response counter-screen activity for D1 modulators | HEK293 D1 CRE-luciferase, isoproterenol EC30 counter-screen | shares compounds with D1 mod | calls only at 10 µM | 2,200 compounds, 63% hits;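 active means luminescence in either replicate above plate mean of wells with a partly effective reference agonist dose plus 3 SD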;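 further: isoproterenol raises cAMP through native beta-adrenoceptor Gs so signal bypasses D1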
# Numbers without * were called inactive; i = inactive; nt = no result given; + = active, no number. This excerpt belongs to a sample that is enriched for hits.
SMILES,hDAT+cocaine,D1 mod,ROCK2 blocker,PKA kinase inh,JNK3 inh,D1 PAM confirm,D1 no dopamine,Isoprot counter
O=C(NCC1CCCO1)c1onc(CSc2ccccc2F)c1C(=O)O (configuration not stated),0.0171,nt,nt,nt,nt,nt,nt,nt
CCOc1ccccc1NC(=O)CN(C)S(=O)(=O)c1cccc2nsnc12,0.379,4.72*,3.4,11.0,0.3,6432*,1328,i
CC(C)CN1CN(S(=O)(=O)c2cccs2)c2nc3ccccc3nc21,0.604,11.4*,7.3,4.8,5.8,18664*,1708,+
CNc1nc(C)nc(-c2ccccc2O)n1,nt,9.09*,6.6,11.0,3.2,23276*,1644,+
OCCN(CCO)c1nc(N2CCCCC2)c2nc(N(CCO)CCO)nc(N3CCCCC3)c2n1,nt,11.4*,3.7,-1.9,2.7,11976*,1696,+
O=C(Nc1ccccc1)C1=C[C@H](C2CC2)C[C@H](OCCCCO)O1,0.528,nt,nt,nt,nt,nt,nt,nt
CCCCC(=O)Nc1ccc(C(=O)N2CCC(C(=O)OCC)CC2)cc1,-1.45,nt,nt,nt,nt,nt,nt,nt
CCN(c1cccc(C)c1)S(=O)(=O)c1cnc[nH]1,1.07,nt,nt,nt,nt,nt,nt,nt
O=C(Nc1cccc(-c2cn3cccnc3n2)c1)c1ccc(Br)o1,2.45,0.751,nt,9.2,nt,nt,nt,nt
CCN(CC)c1ccc(NC(=O)c2ccco2)c(C)c1,-0.727,-0.0786,5.7,-1.3,-11.5,nt,nt,nt
CCC(C)n1cnc2c(c1=O)c1nc3ccccc3nc1n2Cc1ccc2c(c1)OCO2 (configuration not stated),4.12*,9.83*,3.8,7.2,-8.2,14800*,1636,+
CCOC(=O)c1ccc(Oc2nc(NC)nc(SC)n2)cc1,0.457,7.95*,2.1,6.0,2.1,17796*,1848,i
N#Cc1ccccc1Cn1c(=O)n(Cc2ccc(C(=O)NCc3ccco3)cc2)c(=O)c2ccccc21,0.179,4.38*,2.6,8.1,0.6,18988*,1796,+
Nc1nc(SCc2ccc3c(c2)OCCO3)n[nH]1,-0.039,4.9*,-0.7,-5.2,0.9,9268*,1676,i
CC(NC(=O)CSc1ncnc2nc[nH]c12)c1ccccc1 (configuration not stated),0.87,1.61,nt,nt,nt,nt,nt,nt
Cc1nn(-c2ccccn2)c2c1C(c1ccccn1)C1=C(CCCC1=O)N2 (configuration not stated),1.71,nt,nt,nt,nt,nt,nt,nt
N#Cc1c(-c2ccccc2)nc(N2CCCCCC2)[nH]c1=O,-0.0769,12.5*,0.8,10.0,8.7,26112*,1656,+
Cc1cc(NC(=O)c2cc(C(C)C)on2)nn1Cc1ccc(Cl)cc1,-0.944,nt,nt,nt,nt,nt,nt,nt
Cc1nc(Nc2ncc3c(n2)CC(C)(C)CC3=O)nc2ccccc12,nt,nt,3.7,4.1,2.0,nt,nt,nt
CCOc1ccc(-c2nnc(-c3ccco3)o2)cc1OCC,1.15,15.4*,-0.9,-1.5,-0.8,17272*,1612,+
Cc1[nH]nc2c1C(c1ccccc1F)CC(=O)N2 (configuration not stated),0.608,0.292,5.1,7.6,7.5,nt,nt,nt
Cc1ccc(Cn2c(-n3nc(C)cc3C)nc3c2c(=O)[nH]c(=O)n3C)cc1,0.722,3.54*,0.4,4.5,-6.0,9484*,1480,i
Cc1cccc(/C(N)=N/OC(=O)CCc2ccccc2)c1,-0.355,nt,nt,nt,nt,nt,nt,nt
Cc1ccccc1Cn1c(=O)n(CCCC(=O)NCc2ccco2)c(=O)c2ccccc21,0.219,5.52*,2.5,6.7,2.4,11052*,1848,+
CCOc1ccc(NC2=NC(C(=O)NCc3ccccc3)CC(=O)N2)cc1 (configuration not stated),-0.389,-0.236,5.2,3.5,-9.4,nt,nt,nt
SMILES,hDAT+cocaine,D1 mod,ROCK2 blocker,PKA kinase inh,JNK3 inh,D1 PAM confirm,D1 no dopamine,Isoprot counter
Fc1ccc(-n2nnc(-c3nccs3)n2)cc1,0.737,nt,nt,nt,nt,nt,nt,nt
CCCCn1c(=NC(=O)c2cccnc2)c(C(=O)OCC)cc2c(=O)n3ccccc3nc21,0.704,6.99*,nt,-2.1,nt,11452*,1452,i
Cc1cccc(-n2c(=O)[nH]c3c(C(N)=O)nc(C(C)C)nc32)c1,0.483,5.53*,-2.8,-11.9,-6.7,10016*,1376,i
COc1cc([C@@H]2c3cc4c(cc3[C@H](O)[C@H]3COC(=O)[C@H]23)OCO4)cc(OC)c1OC,-0.988,7.06*,-4.8,-5.8,0.3,8908*,1648,+
COc1ccc(CN(C2CCCC2)S(=O)(=O)c2ccc(-n3cnnn3)c(OC)c2)cc1OC,-0.463,6.15*,nt,9.9,nt,9100*,1536,+
CC(NCc1ccc(N(C)C)cc1)C1CC2CCC1C2 (configuration not stated),0.0436,nt,nt,nt,nt,nt,nt,nt
O=C(c1cccs1)N(Cc1ccccn1)Cc1ccco1,-0.251,10.4*,-3.5,-3.5,-1.8,13228*,1456,+
CSc1nc(-c2ccco2)nn1S(=O)(=O)c1ccccc1,0.459,6.62*,5.6,10.1,7.8,19196*,1648,+
COc1cccc(/C=N/n2c(SC)nnc2-c2ccccc2)c1OC,-0.0456,5.95*,1.6,-4.4,1.0,8100*,1656,+
COCCn1c(-c2ccco2)nc2nc3ccccc3nc21,nt,9.16*,0.2,2.1,-1.9,16228*,1728,+
CCCn1c2ccccc2c2nc3ccccc3nc21,-0.0152,5.71*,5.6,10.0,0.6,12892*,1720,+
O=C(N1CCOCC1)N1CCCN(C(=O)N2CCOCC2)CC1,0.315,-0.874,4.0,6.1,4.9,nt,nt,nt
CCOc1ncccc1C(=O)NCC1COc2ccccc2O1 (configuration not stated),-0.594,12.6*,-0.9,6.9,9.9,17888*,nt,+
Cc1cc(C)nc(SCc2nc(N)nc(-c3ccccc3O)n2)n1,-0.0905,12.5*,10.9,8.7,12.5,17172*,1668,+
COc1ccc(Cl)cc1C(=O)CSc1nnnn1C1CCCC1,-0.591,2.78*,5.5,1.6,-1.9,6668*,1592,i

# Compound activity deposited in PubChem by several laboratories.
